± gives the standard deviation of the averaged measurements.
Each compound was assayed on HCI09 (cells of a triple-negative luminal androgen receptor type breast cancer xenograft) (assay: cell viability (% of vehicle); higher = less cytotoxic). Settings: 10 µM; 72 h.
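Also: PDX cells carrying CMV promoter-driven luciferase, viability read as total photon flux per second by IVIS imaging following D-luciferin, vehicle control 0.1% DMSO.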

Row | SMILES | cell viability
1 | COC(=O)C(c1ccccc1Cl)N1CCc2sccc2C1.O=S(=O)(O)O (stereo not given) [Clopidogrel] | 91 ± 13
2 | CC(C)(C)C(=O)C(Oc1ccc(Cl)cc1)n1ccnc1 (stereo not given) [Climbazole] | 89.7 ± 16
3 | CCCN(CCC)CCc1cccc2c1CC(=O)N2.Cl [Ropinirole HCl] | 87.9 ± 2.6
4 | CCCC(=O)Nc1ccc(OCC(O)CNC(C)C)c(C(C)=O)c1.Cl (stereo not given) [Acebutolol HCl] | 102 ± 22
5 | O=C(O)C=Cc1ccccc1 [Cinnamic acid] | 96 ± 4.4
6 | Nc1nc(=O)c2nc(CNc3ccc(C(=O)NC(CCC(=O)O)C(=O)O)cc3)cnc2[nH]1 (stereo not given) [Folic acid] | 97.5 ± 12
7 | OCC(O)CN1CCN(c2ccccc2)CC1 (stereo not given) [Dropropizine] | 89.7 ± 11
8 | CN(C)CCC(c1ccccc1)c1ccccn1.O=C(O)C=CC(=O)O (stereo not given) [Pheniramine Maleate] | 108 ± 34
9 | CC(C)(C)c1cc(NC(=O)Nc2ccc(-c3cn4c(n3)sc3cc(OCCN5CCOCC5)ccc34)cc2)no1 [Quizartinib (AC220)] | 81.5 ± 1.3
10 | O=c1nc[nH]c2c1ncn2C1CCC(CO)O1 (stereo not given) [Didanosine] | 95.4 ± 7
11 | CC1(C)SC2C(NC(=O)Cc3ccccc3)C(=O)N2C1C(=O)[O-].[Na+] (stereo not given) [Penicillin G Sodium] | 91.8 ± 20
12 | CCCCC(=O)N(Cc1ccc(-c2ccccc2-c2nnn[nH]2)cc1)[C@H](C(=O)O)C(C)C.CCOC(=O)[C@H](C)C[C@@H](Cc1ccc(-c2ccccc2)cc1)NC(=O)CCC(=O)O | 95.6 ± 18
13 | Clc1ccc(COC(Cn2ccnc2)c2ccc(Cl)cc2Cl)c(Cl)c1 (stereo not given) [Miconazole] | 62.3 ± 36
14 | O=C(O)[C@H](O)[C@@H](O)C(=O)O.c1cnc2cc3c(cc2n1)C1CNC[C@@H]3C1 [Varenicline Tartrate] | 131 ± 5.6
15 | CN(C)CCC(c1ccc(Cl)cc1)c1ccccn1.O=C(O)C=CC(=O)O (stereo not given) [Chlorpheniramine Maleate] | 108 ± 13
16 | Nc1nc(CC(=O)Nc2ccc(CCNCC(O)c3ccccc3)cc2)cs1 (stereo not given) [Mirabegron (YM178)] | 136 ± 51
17 | CCCS(=O)c1ccc2nc(NC(=O)OC)[nH]c2c1 (stereo not given) [Albendazole Oxide] | 110 ± 35
18 | C=C1C(CO)C(O)CC1n1cnc2c(=O)nc(N)[nH]c21.O (stereo not given) [Entecavir Hydrate] | 91.1 ± 4.7
19 | Cc1ccccc1C(OCCN(C)C)c1ccccc1.O=C(O)CC(O)(CC(=O)O)C(=O)O (stereo not given) [Orphenadrine Citrate] | 104 ± 1.3
20 | CCC(C)C(=O)OC1CC(C)C=C2C=CC(C)C(CCC3CC(O)CC(=O)O3)C21 (stereo not given) [Lovastatin] | 88.2 ± 12
21 | CN1CCC(=C2c3ccccc3CCc3sccc32)CC1.O=C(O)CC(O)C(=O)O [Pizotifen Malate] | 74.7 ± 3.8
22 | COCCCOc1cc(CC(CC(N)C(O)CC(C(=O)NCC(C)(C)C(N)=O)C(C)C)C(C)C)ccc1OC.COCCCOc1cc(CC(CC(N)C(O)CC(C(=O)NCC(C)(C)C(N)=O)C(C)C)C(C)C)ccc1OC.O=C(O)C=CC(=O)O (stereo not given) [Aliskiren Hemifumarate] | 107 ± 8.5
23 | CC(C)C(N)C(=O)OCCOCn1cnc2c(=O)nc(N)[nH]c21.Cl (stereo not given) [Valaciclovir HCl] | 94.3 ± 3
24 | CC1CCOC2Cn3cc(C(=O)NCc4ccc(F)cc4F)c(=O)c(O)c3C(=O)N12 (stereo not given) | 139 ± 35
25 | CC(S)C(=O)NCC(=O)O (stereo not given) [Tiopronin (Thiola)] | 54.6 ± 48
26 | CCCCC(=O)OC1CCC2C3CCc4cc(O)ccc4C3CCC12C (stereo not given) [Estradiol valerate] | 98.1 ± 4.8
27 | NC1CCCCC1N.O=C([O-])C(=O)[O-].[Pt+2] (stereo not given) [Oxaliplatin] | 75.7 ± 30
28 | COc1cc(Nc2ncc3c(n2)-c2ccc(Cl)cc2C(c2c(F)cccc2OC)=NC3)ccc1C(=O)O [MLN8237 (Alisertib)] | 106 ± 32
29 | C[N+](C)(CCOc1ccccc1)Cc1ccccc1.O=C(O)c1cc2ccccc2cc1[O-] [Bephenium Hydroxynaphthoate] | 128 ± 23
30 | CCC(C(C)O)n1ncn(-c2ccc(N3CCN(c4ccc(OCC5COC(Cn6cncn6)(c6ccc(F)cc6F)C5)cc4)CC3)cc2)c1=O (stereo not given) [Posaconazole] | 59.1 ± 18
